Assay results reported in publication PMC5700166.
Numbering of substitutions follows the chain as printed.

How the values were obtained:
Experiment in all cases: protein-binding microarray (PBM); PBM: ~300 nM protein, 6 mM HEPES pH 7.8, 80 mM KCl, 0.5 mM EDTA, 0.5 mM EGTA, 6% glycerol, 35 ng/ul poly-dIdC, 1% milk, 1 h, room temperature; Ap Aiptasia and Nv Nematostella (sea anemones) / Co Capsaspora / Aq Amphimedon (sponge) / Dm Drosophila / Hu human; RHD is the Rel homology domain; high values mean tight binding
Details in all cases: dsDNA, one strand shown
GST-Ap-NF-kB RHD = molecular target: T1, GST-Ap-NF-kB RHD (Exaiptasia pallida (Aiptasia), UniProt A0A913YAJ5 2-422)
T1 sequence: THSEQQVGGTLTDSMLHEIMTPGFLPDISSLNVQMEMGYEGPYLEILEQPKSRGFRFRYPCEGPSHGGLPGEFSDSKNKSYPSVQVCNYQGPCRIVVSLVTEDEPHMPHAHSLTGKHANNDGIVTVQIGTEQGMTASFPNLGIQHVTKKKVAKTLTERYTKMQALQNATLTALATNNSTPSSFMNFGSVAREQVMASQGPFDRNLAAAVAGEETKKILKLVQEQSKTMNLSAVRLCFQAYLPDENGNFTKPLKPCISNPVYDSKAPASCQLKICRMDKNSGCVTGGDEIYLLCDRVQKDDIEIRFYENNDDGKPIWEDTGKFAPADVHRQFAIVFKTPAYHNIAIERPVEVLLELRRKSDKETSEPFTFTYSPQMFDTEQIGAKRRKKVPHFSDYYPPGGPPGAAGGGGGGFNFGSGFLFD

[1] = molecular target: T2, GST-Nv-NF-kB (Cys allele) (Nematostella vectensis, UniProt E5G601 2-411)
T2 sequence: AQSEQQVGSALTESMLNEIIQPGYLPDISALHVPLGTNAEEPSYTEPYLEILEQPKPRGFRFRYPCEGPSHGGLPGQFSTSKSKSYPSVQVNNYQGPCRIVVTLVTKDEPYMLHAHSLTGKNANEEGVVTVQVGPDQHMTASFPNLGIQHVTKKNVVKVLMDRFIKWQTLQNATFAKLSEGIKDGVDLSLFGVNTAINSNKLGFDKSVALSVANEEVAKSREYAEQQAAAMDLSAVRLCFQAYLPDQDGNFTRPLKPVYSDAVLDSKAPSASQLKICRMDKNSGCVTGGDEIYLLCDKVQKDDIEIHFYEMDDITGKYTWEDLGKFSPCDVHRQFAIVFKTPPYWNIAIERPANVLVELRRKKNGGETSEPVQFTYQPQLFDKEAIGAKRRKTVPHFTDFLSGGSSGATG

GST-Dm-Relish = molecular target: T3, GST-Dm-Relish (Drosophila melanogaster, UniProt Q94527 99-473)
T3 sequence: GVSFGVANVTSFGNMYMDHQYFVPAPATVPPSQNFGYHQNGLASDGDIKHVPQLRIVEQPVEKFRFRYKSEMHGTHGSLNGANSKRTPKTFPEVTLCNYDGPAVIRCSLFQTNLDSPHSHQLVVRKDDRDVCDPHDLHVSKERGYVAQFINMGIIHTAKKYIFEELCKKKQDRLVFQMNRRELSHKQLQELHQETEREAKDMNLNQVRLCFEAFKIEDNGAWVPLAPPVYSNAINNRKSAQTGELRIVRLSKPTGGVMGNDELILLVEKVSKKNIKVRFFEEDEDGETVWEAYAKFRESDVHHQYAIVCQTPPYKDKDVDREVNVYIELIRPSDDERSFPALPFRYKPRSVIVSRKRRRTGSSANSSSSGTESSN

GST-Aq-NF-kB = molecular target: T4, GST-Aq-NF-kB (Amphimedon queenslandica, UniProt A9Y5G7 2-389)
T4 sequence: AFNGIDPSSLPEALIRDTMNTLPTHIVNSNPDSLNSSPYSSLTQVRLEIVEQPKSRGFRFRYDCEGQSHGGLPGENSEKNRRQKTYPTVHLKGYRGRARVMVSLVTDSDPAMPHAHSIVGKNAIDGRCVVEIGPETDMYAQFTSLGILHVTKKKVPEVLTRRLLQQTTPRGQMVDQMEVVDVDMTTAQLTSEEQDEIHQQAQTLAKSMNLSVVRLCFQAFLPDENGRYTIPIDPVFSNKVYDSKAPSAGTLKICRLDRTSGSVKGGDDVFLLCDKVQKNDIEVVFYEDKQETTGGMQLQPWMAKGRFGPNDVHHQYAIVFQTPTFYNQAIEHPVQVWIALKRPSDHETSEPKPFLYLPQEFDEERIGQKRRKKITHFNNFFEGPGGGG

GST-Hu-p50 = GST-Hu-p50 (Homo sapiens, UniProt P19838 7-356)
Chain of GST-Hu-p50 (P19838 7-356): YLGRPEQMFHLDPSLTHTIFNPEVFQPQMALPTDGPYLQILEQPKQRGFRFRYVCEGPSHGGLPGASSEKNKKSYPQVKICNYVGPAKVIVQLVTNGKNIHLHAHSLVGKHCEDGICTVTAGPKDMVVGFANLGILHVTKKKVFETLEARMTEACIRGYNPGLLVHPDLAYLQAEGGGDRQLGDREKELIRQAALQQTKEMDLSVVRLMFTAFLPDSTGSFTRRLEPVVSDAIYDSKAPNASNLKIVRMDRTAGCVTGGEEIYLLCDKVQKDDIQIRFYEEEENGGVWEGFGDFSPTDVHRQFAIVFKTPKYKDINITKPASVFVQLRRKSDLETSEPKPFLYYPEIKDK

GST-Co-NF-kB = molecular target: T5, GST-Co-NF-kB (Capsaspora owczarzaki, UniProt F1ARL5 200-546)
T5 sequence: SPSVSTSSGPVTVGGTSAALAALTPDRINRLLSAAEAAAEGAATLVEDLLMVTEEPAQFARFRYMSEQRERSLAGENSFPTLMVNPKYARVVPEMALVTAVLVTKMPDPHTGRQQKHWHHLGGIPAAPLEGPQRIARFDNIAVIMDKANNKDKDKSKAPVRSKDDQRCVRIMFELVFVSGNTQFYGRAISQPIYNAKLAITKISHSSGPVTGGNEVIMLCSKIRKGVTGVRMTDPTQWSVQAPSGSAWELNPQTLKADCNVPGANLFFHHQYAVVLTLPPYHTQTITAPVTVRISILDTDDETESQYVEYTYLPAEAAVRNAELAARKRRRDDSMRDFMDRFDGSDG

[2] = molecular target: T6, GST-Nv-NF-kB (Ser allele) (Nematostella vectensis, UniProt A7UNT2 2-411)
T6 sequence: T2 sequence with Q21R, C66S, S207N, E215Q, V217A, E225K, A268E, D399E

Row | Sequence | binding signal (GST-Ap-NF-kB RHD) [z-score] | binding signal [1] [z-score] | binding signal (GST-Dm-Relish) [z-score] | binding signal (GST-Aq-NF-kB) [z-score] | binding signal (GST-Hu-p50) [z-score] | binding signal (GST-Co-NF-kB) [z-score] | binding signal [2] [z-score]
1 | CCGATTAACATCAGGACCTTCCCTGATGTTAATCGGGTCTTGATTCGCTTGACGCTGCTG | 2.74 | 2.66 | 1.9 | 5.89 | 1.95 |  | 
2 | CCGATTAACATCAAATAAGCCCCTGATGTTAATCGGGTCTTGATTCGCTTGACGCTGCTG | 3.57 | 5.54 | 4.29 | 5.74 | 4.31 | 1.15 | 
3 | CCGATTAACATCACGGGAAGCCCTGATGTTAATCGGGTCTTGATTCGCTTGACGCTGCTG | 2.49 | 1.91 | 7.08 | 4.42 | 1.11 |  | 
4 | CCGATTAACATCAGGGCCTTTTGTGATGTTAATCGGGTCTTGATTCGCTTGACGCTGCTG | 1.85 | 1.14 | 5.05 | 2.46 | 2.05 |  | 
5 | CCGATTAACATCAGGACATACCCTGATGTTAATCGGGTCTTGATTCGCTTGACGCTGCTG | 1.92 | 2.84 | 2.79 | 5.54 | 1.78 |  | 
6 | CCGATTAACATCAGGTGTTTCCATGATGTTAATCGGGTCTTGATTCGCTTGACGCTGCTG | 1.26 | 1.06 | 2.26 | 1.98 | 2.81 |  | 
7 | CCGATTAACATCAGGCGAACCCCTGATGTTAATCGGGTCTTGATTCGCTTGACGCTGCTG | 1.57 | 1.1 | 1.37 | 2.96 | 1.53 |  | 
8 | CCGATTAACATCACGGTGTTTCCTGATGTTAATCGGGTCTTGATTCGCTTGACGCTGCTG | 1.53 | 1.22 | 2.06 | 2.67 | 2.96 |  | 
9 | CCGATTAACATCAGGACTGCCCCTGATGTTAATCGGGTCTTGATTCGCTTGACGCTGCTG | 3.49 | 4.13 | 3.18 | 7.05 | 4.09 |  | 
10 | CCGATTAACATCAGAAAATCACCTGATGTTAATCGGGTCTTGATTCGCTTGACGCTGCTG | 2.77 | 3.28 | 6.91 | 3.39 | 5.67 |  | 
11 | CCGATTAACATCAGAAAAACACCTGATGTTAATCGGGTCTTGATTCGCTTGACGCTGCTG | 2.56 | 3.55 | 3.66 | 3.91 | 5.37 |  | 
12 | CCGATTAACATCACGGGCTTCCCTGATGTTAATCGGGTCTTGATTCGCTTGACGCTGCTG | 1.85 | 2 | 7.65 | 4.57 | 1.14 |  | 
13 | CCGATTAACATCAAAAAATCACCTGATGTTAATCGGGTCTTGATTCGCTTGACGCTGCTG | 2.88 | 4.37 | 8.12 | 3.98 | 5.67 |  | 
14 | CCGATTAACATCAGGAAAGGCCCTGATGTTAATCGGGTCTTGATTCGCTTGACGCTGCTG | 2.38 | 2.62 | 5.48 | 5.31 | 2.61 |  | 
15 | CCGATTAACATCAAACAGTCCCCTGATGTTAATCGGGTCTTGATTCGCTTGACGCTGCTG | 5.58 | 5.6 | 3.49 | 5.66 | 4.54 | 2.54 | 
16 | CCGATTAACATCACCCTCGAGGGTGATGTTAATCGGGTCTTGATTCGCTTGACGCTGCTG | 1.01 |  | 1.08 | 1.65 | 2.34 | 1.1 | 1.78

Row | Sequence | binding signal (GST-Ap-NF-kB RHD) [z-score] | binding signal [1] [z-score] | binding signal (GST-Dm-Relish) [z-score] | binding signal (GST-Aq-NF-kB) [z-score] | binding signal (GST-Hu-p50) [z-score] | binding signal (GST-Co-NF-kB) [z-score] | binding signal [2] [z-score]
17 | CCGATTAACATCAAAAACTTTCCTGATGTTAATCGGGTCTTGATTCGCTTGACGCTGCTG |  |  | 2.34 | 2.68 | 1.25 |  | 1.54
18 | CCGATTAACATCAGGGAGTACACTGATGTTAATCGGGTCTTGATTCGCTTGACGCTGCTG | 1.96 |  | 1.58 | 1.84 | 1.1 | 1.03 | 
19 | CCGATTAACATCAAGGAATTTTCTGATGTTAATCGGGTCTTGATTCGCTTGACGCTGCTG |  | 1.08 | 1.93 | 2.26 | 1.18 |  | 
20 | CCGATTAACATCAAAATTTTTCCTGATGTTAATCGGGTCTTGATTCGCTTGACGCTGCTG |  |  | 2.86 | 1.46 | 1.87 | 1.06 | 1.42
21 | CCGATTAACATCAAAATTTACCATGATGTTAATCGGGTCTTGATTCGCTTGACGCTGCTG |  |  | 2.43 | 1.07 | 2.22 |  | 2.56
22 | CCGATTAACATCAGGAAATTCCATGATGTTAATCGGGTCTTGATTCGCTTGACGCTGCTG |  | 1.06 | 1.68 | 3.91 | 1.1 |  | 
23 | CCGATTAACATCAGGTAAATACCTGATGTTAATCGGGTCTTGATTCGCTTGACGCTGCTG |  | 2.06 | 4.77 | 4.2 | 2.11 |  | 3.12
24 | CCGATTAACATCAGGTTATTCCATGATGTTAATCGGGTCTTGATTCGCTTGACGCTGCTG |  |  | 2.41 | 1.85 | 3.32 |  | 2.28
25 | CCGATTAACATCAGTGGGAAACATGATGTTAATCGGGTCTTGATTCGCTTGACGCTGCTG |  | 1.93 |  | 2.03 | 1.25 | 3.12 | 1.79
26 | CCGATTAACATCAGTTTCCCAAATGATGTTAATCGGGTCTTGATTCGCTTGACGCTGCTG |  | 2.56 | 1.2 | 1.17 | 1.81 | 2.19 | 3.42
27 | CCGATTAACATCAGAAATTGCCCTGATGTTAATCGGGTCTTGATTCGCTTGACGCTGCTG |  | 1.33 |  | 2.44 | 1.68 |  | 
28 | CCGATTAACATCAGGATTTGCCCTGATGTTAATCGGGTCTTGATTCGCTTGACGCTGCTG |  | 1.25 |  | 3.5 | 1.37 |  | 
29 | CCGATTAACATCAAAGTGGGAAATGATGTTAATCGGGTCTTGATTCGCTTGACGCTGCTG |  | 3.3 |  | 1.64 | 2.09 | 2.54 | 2.91
30 | CCGATTAACATCAGAAAATACCATGATGTTAATCGGGTCTTGATTCGCTTGACGCTGCTG |  | 1.12 | 3.11 | 1.58 | 1.63 |  | 1.7
31 | CCGATTAACATCACCCCAAACGCTGATGTTAATCGGGTCTTGATTCGCTTGACGCTGCTG | 1.27 |  |  | 1.09 | 1.17 | 1.79 | 
32 | CCGATTAACATCATAATGGGAAATGATGTTAATCGGGTCTTGATTCGCTTGACGCTGCTG |  | 2.83 |  | 1.68 | 2.18 | 1.93 | 2.35
